# Paper PMC5700166
# Numbering of substitutions follows the chain as printed.
# How the values were obtained:
# Assay in all cases: protein-binding microarray (PBM); PBM: ~300 nM protein, 6 mM HEPES pH 7.8, 80 mM KCl, 0.5 mM EDTA, 0.5 mM EGTA, 6% glycerol, 35 ng/ul poly-dIdC, 1% milk, 1 h, room temperature; Ap Aiptasia and Nv Nematostella (sea anemones) / Co Capsaspora / Aq Amphimedon (sponge) / Dm Drosophila / Hu human; RHD is the Rel homology domain; high values mean tight binding
# Details in all cases: dsDNA, one strand shown
# GST-Ap-NF-kB RHD = molecular target: T1, GST-Ap-NF-kB RHD (Exaiptasia pallida (Aiptasia), UniProt A0A913YAJ5 2-422)
# T1 sequence: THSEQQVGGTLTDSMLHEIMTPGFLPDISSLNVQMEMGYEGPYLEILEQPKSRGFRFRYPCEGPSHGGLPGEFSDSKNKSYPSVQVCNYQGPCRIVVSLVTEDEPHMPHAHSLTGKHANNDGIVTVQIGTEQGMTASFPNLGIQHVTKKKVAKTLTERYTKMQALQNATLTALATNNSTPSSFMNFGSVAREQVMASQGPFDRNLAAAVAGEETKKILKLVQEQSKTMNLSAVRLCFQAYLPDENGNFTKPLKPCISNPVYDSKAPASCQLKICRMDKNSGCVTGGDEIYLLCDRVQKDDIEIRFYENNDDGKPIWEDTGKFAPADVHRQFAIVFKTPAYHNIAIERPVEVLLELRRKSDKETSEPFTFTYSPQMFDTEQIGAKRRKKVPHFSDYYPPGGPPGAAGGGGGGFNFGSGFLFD
# [1] = molecular target: T2, GST-Nv-NF-kB (Cys allele) (Nematostella vectensis, UniProt E5G601 2-411)
# T2 sequence: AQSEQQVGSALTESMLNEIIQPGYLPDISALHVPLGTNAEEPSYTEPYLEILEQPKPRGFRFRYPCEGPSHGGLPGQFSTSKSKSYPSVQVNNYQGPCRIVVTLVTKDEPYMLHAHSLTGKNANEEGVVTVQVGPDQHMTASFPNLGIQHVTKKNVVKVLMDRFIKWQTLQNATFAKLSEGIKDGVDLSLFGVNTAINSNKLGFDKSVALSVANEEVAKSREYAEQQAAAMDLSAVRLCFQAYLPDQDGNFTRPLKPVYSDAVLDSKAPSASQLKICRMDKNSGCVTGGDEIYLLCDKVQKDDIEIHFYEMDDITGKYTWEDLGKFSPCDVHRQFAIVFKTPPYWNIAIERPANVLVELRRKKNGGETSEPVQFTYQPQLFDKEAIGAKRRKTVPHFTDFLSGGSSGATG
# [2] = molecular target: T3, GST-Nv-NF-kB (Ser allele) (Nematostella vectensis, UniProt A7UNT2 2-411)
# T3 sequence: T2 sequence with Q21R, C66S, S207N, E215Q, V217A, E225K, A268E, D399E
# GST-Co-NF-kB = molecular target: T4, GST-Co-NF-kB (Capsaspora owczarzaki, UniProt F1ARL5 200-546)
# T4 sequence: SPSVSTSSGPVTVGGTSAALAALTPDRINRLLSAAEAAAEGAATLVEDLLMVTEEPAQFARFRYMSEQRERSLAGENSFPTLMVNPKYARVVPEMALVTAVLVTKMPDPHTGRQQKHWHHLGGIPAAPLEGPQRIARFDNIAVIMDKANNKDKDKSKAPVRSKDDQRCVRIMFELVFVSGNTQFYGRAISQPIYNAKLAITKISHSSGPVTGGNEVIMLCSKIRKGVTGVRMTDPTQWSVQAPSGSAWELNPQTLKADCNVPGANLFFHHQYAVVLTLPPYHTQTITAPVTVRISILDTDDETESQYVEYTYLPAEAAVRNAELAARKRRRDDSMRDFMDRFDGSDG
# GST-Dm-Relish = molecular target: T5, GST-Dm-Relish (Drosophila melanogaster, UniProt Q94527 99-473)
# T5 sequence: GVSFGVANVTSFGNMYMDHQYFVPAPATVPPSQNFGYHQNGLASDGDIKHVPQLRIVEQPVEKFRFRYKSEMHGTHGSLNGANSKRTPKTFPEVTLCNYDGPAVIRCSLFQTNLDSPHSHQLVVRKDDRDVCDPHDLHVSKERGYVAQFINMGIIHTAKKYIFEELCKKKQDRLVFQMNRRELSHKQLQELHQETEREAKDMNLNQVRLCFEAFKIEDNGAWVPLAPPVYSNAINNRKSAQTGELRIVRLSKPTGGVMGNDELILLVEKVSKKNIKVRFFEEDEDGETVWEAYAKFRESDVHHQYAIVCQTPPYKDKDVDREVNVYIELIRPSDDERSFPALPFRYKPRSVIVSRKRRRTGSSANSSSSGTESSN
# GST-Aq-NF-kB = molecular target: T6, GST-Aq-NF-kB (Amphimedon queenslandica, UniProt A9Y5G7 2-389)
# T6 sequence: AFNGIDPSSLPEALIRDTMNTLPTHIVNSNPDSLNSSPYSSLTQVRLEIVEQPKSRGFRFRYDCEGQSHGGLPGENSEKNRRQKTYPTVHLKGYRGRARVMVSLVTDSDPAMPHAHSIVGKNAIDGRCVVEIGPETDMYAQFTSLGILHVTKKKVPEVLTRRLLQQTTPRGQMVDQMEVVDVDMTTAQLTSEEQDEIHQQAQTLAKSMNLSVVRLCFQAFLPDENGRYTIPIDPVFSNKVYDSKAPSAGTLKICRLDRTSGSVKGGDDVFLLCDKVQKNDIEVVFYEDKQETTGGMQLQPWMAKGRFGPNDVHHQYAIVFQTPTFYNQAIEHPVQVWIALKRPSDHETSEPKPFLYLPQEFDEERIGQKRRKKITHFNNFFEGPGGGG
Sequence,binding signal (GST-Ap-NF-kB RHD) [z-score],binding signal [1] [z-score],binding signal [2] [z-score],binding signal (GST-Co-NF-kB) [z-score],binding signal (GST-Dm-Relish) [z-score],binding signal (GST-Aq-NF-kB) [z-score]
CCGATTAACATCAGGGAAACTACTGATGTTAATCGGGTCTTGATTCGCTTGACGCTGCTG,3.54,4.2,4.47,3.89,5.85,5.64
CCGATTAACATCAACCTCCCCCCTGATGTTAATCGGGTCTTGATTCGCTTGACGCTGCTG,5.79,3.9,3.61,6.38,4.38,4.25
CCGATTAACATCAGGGGAAAGCATGATGTTAATCGGGTCTTGATTCGCTTGACGCTGCTG,5.49,6.83,8.3,6.79,2.4,4.54
CCGATTAACATCAATTTCCCGTATGATGTTAATCGGGTCTTGATTCGCTTGACGCTGCTG,2.46,4.12,4.4,3.1,1.58,3.17
CCGATTAACATCACCCATTCCCCTGATGTTAATCGGGTCTTGATTCGCTTGACGCTGCTG,6.25,5.53,7.1,5.33,2.33,4.22
CCGATTAACATCAGGGGAACATATGATGTTAATCGGGTCTTGATTCGCTTGACGCTGCTG,5.1,5.89,6.74,7.58,4.08,5.59
CCGATTAACATCAATAGTTCCCCTGATGTTAATCGGGTCTTGATTCGCTTGACGCTGCTG,6.43,6.96,8.51,7.79,6.77,5.01
CCGATTAACATCAGGGGATACCCTGATGTTAATCGGGTCTTGATTCGCTTGACGCTGCTG,8.36,7.45,6.59,3.74,9.05,8.11
CCGATTAACATCAGGGGAAGCACTGATGTTAATCGGGTCTTGATTCGCTTGACGCTGCTG,5.88,6.43,6.99,4.4,9.95,6.83
CCGATTAACATCAGGGGGGGGACTGATGTTAATCGGGTCTTGATTCGCTTGACGCTGCTG,7.06,5.11,4.69,4.78,–,5.29
CCGATTAACATCAGGGGAACCTATGATGTTAATCGGGTCTTGATTCGCTTGACGCTGCTG,6.11,6.27,7.41,5.66,4.09,4.46
CCGATTAACATCAAATTCTCCCCTGATGTTAATCGGGTCTTGATTCGCTTGACGCTGCTG,5.65,6.62,7.76,8.72,2.37,5.21
CCGATTAACATCACGTTTTTCCCTGATGTTAATCGGGTCTTGATTCGCTTGACGCTGCTG,3.81,4.59,6.7,5.98,4.58,4.26
CCGATTAACATCAACGTGGGGCGTGATGTTAATCGGGTCTTGATTCGCTTGACGCTGCTG,1.07,1.14,1.09,1.11,–,1.15
CCGATTAACATCAGGGGAACTCATGATGTTAATCGGGTCTTGATTCGCTTGACGCTGCTG,6.56,6.78,7.59,5.3,6.03,4.88
CCGATTAACATCAGGATTTTCCCTGATGTTAATCGGGTCTTGATTCGCTTGACGCTGCTG,5.75,8.01,7.34,3.97,4.83,8.92
CCGATTAACATCACGGGATTTTCTGATGTTAATCGGGTCTTGATTCGCTTGACGCTGCTG,5.11,4.77,4.15,1.98,6.84,5.2
CCGATTAACATCAGGGGGGGGTATGATGTTAATCGGGTCTTGATTCGCTTGACGCTGCTG,5.02,2.75,3.75,5.96,–,4.39
CCGATTAACATCAGACGTGGGAATGATGTTAATCGGGTCTTGATTCGCTTGACGCTGCTG,1.19,1.45,1.48,2.5,–,2.21
CCGATTAACATCACGTATTCCCCTGATGTTAATCGGGTCTTGATTCGCTTGACGCTGCTG,7.14,7.75,7.86,6.56,4.86,5.55
CCGATTAACATCAGGGGTAACACTGATGTTAATCGGGTCTTGATTCGCTTGACGCTGCTG,1.82,1.03,1.27,4.28,–,2.5
CCGATTAACATCAGCATTTTCCCTGATGTTAATCGGGTCTTGATTCGCTTGACGCTGCTG,3.21,4.61,6.85,3.96,–,3.68
CCGATTAACATCAGGGGTGGGGATGATGTTAATCGGGTCTTGATTCGCTTGACGCTGCTG,4.17,3.38,3.28,5.49,2.85,3.59
